According to the supplement of paper PMC9177965:
Several values for one entry are separate records, joined by “and”; a condition that tells them apart may be missing. Identical values can stand only once.

These compounds were tested on HT29 RNF43 G659fs (RNF43 659mut, CRISPR-edited) (assay: cell viability activity relative to DMSO (negative = inhibition); higher = more viable cells (less growth inhibition)). Settings: 5 µM; 96 h.
Procedure: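 Broad Repurposing Library primary screen at a single dose of 5 uM. HT29 sg-Ctrl and HT29 RNF43 G659fs CRISPR-edited isogenic cells were seeded at 2500 cells/well in 384-well plates in duplicate and treated for 96 h. Viability was read by CellTiter-Glo and reported as % activity relative to DMSO, with MG132 as the positive control (negative = growth inhibition).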

| Compound | cell viability activity |
| --- | --- |
| CNC(=O)c1ccccc1Nc1cc(Nc2ccc(N3CCOCC3)cc2OC)ncc1C(F)(F)F | -64.6% |
| COCCN1CCN(Cc2ccc(-c3n[nH]c4c3C(=O)c3c(NC(=O)NN5CCOCC5)cccc3-4)cc2)CC1 | -78.2% |
| CN(C)C(=O)CCSC(SCCC(=O)O)c1cccc(/C=C/c2ccc3ccc(Cl)cc3n2)c1 (stereo not drawn) | -22.6% |
| COc1c(OCCCN2CCOCC2)ccc2c3n(c(=NC(=O)c4cnc(N)nc4)nc12)CCN3 | -59.6% |
| N[C@@H](Cn1ccc(=O)n(Cc2ccccc2C(=O)O)c1=O)C(=O)O | -36.8% |
| N=C(NCCCCCCNC(=N)NC(=N)Nc1ccc(Cl)cc1)NC(=N)Nc1ccc(Cl)cc1 | -45.1% |
| CCCC1(CCC)CCC2(CCN(CCCN(CC)CC)C2)CC1 | -96.4% |
| COc1ccccc1S(=O)(=O)Nc1ccc2c(c1)CN(C)C(=O)N2 | -56.4% |
| Cc1ccc(/C=C2\CNC/C(=C\c3ccc(C)cc3)C2=O)cc1 | -93.6% |
| c1ccc(CNc2nc(NCc3ccccc3)c3ccccc3n2)cc1 | -22% |
| Cc1ccc(C)c(OCCCC(C)(C)C(=O)O)c1 | -30% |
| CCN(CC)CCOCCOC(=O)C(CC)(CC)c1ccccc1 | -31% |
| OC1(c2ccc(Cl)c(C(F)(F)F)c2)CCN(CCCC(c2ccc(F)cc2)c2ccc(F)cc2)CC1 | -83% |
| CN(C)CCOc1ccc(-c2nc(-c3ccncc3)c(-c3ccc4c(c3)CC/C4=N\O)[nH]2)cc1 | -44.3% |
| NS(=O)(=O)C#Cc1ccccc1 | -68.8% |
| O=C(NC1CCNCC1)c1n[nH]cc1NC(=O)c1c(Cl)cccc1Cl | -82.8% |
| OCc1ccc(-c2ccc(-c3ccc(CO)s3)o2)s1 | -51.5% |
| CC(C)Oc1ccc(C(=O)N[C@H](CNC(=O)CN(C)C)Cc2ccc(-c3cn4cccc([C@H](C)O)c4n3)cc2)cc1Cl | -54.6% |
| CC(C)c1cc(C(C)C)c(-c2csc(N(CCN(C)C)Cc3cccnc3)n2)c(C(C)C)c1 | -24% |

| Compound | cell viability activity |
| --- | --- |
| Cc1ccc(C(=O)Nc2cccc(C(F)(F)F)c2)cc1Nc1nc(-c2cccnc2)nc2c1cnn2C | -36.8% |
| CC(C)(C)c1ccc(-c2nc3ccccc3[nH]2)cc1 | -58.2% |
| CCOC(=O)CCNc1cc(N2CCc3ccccc3CC2)nc(-c2ccccn2)n1 | -82.7% |
| O=C(c1cccc(Cl)c1F)N1CCN(Cc2cccc(Nc3nccs3)n2)CC1 | -27.7% |
| CCCCCCCCCCCCCCCC[N+](C)(C)C | -84.6% |
| COc1cc2ncnc(Sc3nnc(C)s3)c2cc1OC | -29.5% |
| Cc1[nH]nc2ccc(-c3cncc(OC[C@@H](N)Cc4ccccc4)c3)cc12 | -89.5% |
| CC(C)/N=c1\cc2n(-c3ccc(Cl)cc3)c3ccccc3nc-2cc1Nc1ccc(Cl)cc1 | -75.3% |
| CC(CN1c2ccccc2Sc2ccccc21)N(C)C (stereo not drawn) | -40.7% |
| COc1cc([C@@H]2c3cc4c(cc3[C@@H](O[C@@H]3O[C@@H]5CO[C@@H](c6cccs6)O[C@H]5[C@H](O)[C@H]3O)[C@H]3COC(=O)[C@H]23)OCO4)cc(OC)c1O | -84.4% and -59.9% |
| Cc1nnc(C[C@@H]2C=C(c3ccc(Cl)cc3)c3ccccc3-n3c(C)nnc32)o1 | -63.5% |
| COc1cc2nc(N3CCC(N4CCCCC4)CC3)nc(NC3CCCCCC3)c2cc1OC | -93.5% |
| COc1ccc(NC(=O)c2ccc(-c3ccc(-c4noc(C)n4)cc3C)cc2)cc1N1CCN(C)CC1 | -61% |
| O=C(Nc1nc2ccc(NC(=O)C34CC5CC(CC(C5)C3)C4)cc2s1)c1ccccc1 | -37.7% |
| O=C(NOCCO)c1cc(CN2OCCCC2=O)c(F)c(F)c1Nc1ccc(I)cc1F | -76.5% |
| CC(C)NC[C@@H](C(=O)N1CCN(c2ncnc3c2[C@H](C)C[C@H]3O)CC1)c1ccc(Cl)cc1 | -53.6% |
| Nc1nc(Nc2ccc3c(c2)CCC(N2CCCC2)CC3)nn1-c1cc2c(nn1)-c1ccccc1CCC2 (stereo not drawn) | -28.9% |
| CC(C)[C@](O)(c1ccc2cc(OC(F)F)c(OC(F)F)cc2c1)c1c[nH]nn1 | -54.8% |
| c1cc(Nc2cc(C3CC3)[nH]n2)nc(Nc2ccc3nc[nH]c3c2)n1 | -29.4% |
